Common to all, as to experiment: NCI-60 one-dose screen, 48 h (100 = growth as untreated, 0 = no growth, -100 = all killed)
Experiment [1] concerns HCT-15 colon. Particulars: 10 µM unless noted.
Experiment [2] concerns HT29 colon. The following applies: 10 µM unless noted.
Experiment [3] concerns SNB-75 CNS. The following applies: 10 µM unless noted.
The test system of experiment [4] is SNB-19 CNS. Particulars: 10 µM unless noted.
The test system of experiment [5] is PC-3 prostate. Particulars: 10 µM unless noted.
Experiment [6] has as its system SK-MEL-5 melanoma. Particulars: 10 µM unless noted.
The subject of experiment [7] is UACC-62 melanoma. The following applies: 10 µM unless noted.
In experiment [8] the test system is LOX IMVI melanoma. The following applies: 10 µM unless noted.
The subject of experiment [9] is SK-MEL-28 melanoma. Particulars: 10 µM unless noted.
Experiment [10] relates to SK-MEL-2 melanoma. Particulars: 10 µM unless noted.
In experiment [11] the test system is EKVX NSCLC. Particulars: 10 µM.
Experiment [12] concerns SN12C renal. Particulars: 10 µM unless noted.
The test system of experiment [13] is TK-10 renal. Particulars: 10 µM unless noted.
Experiment [14] concerns ACHN renal. Particulars: 10 µM unless noted.
Experiment [15] concerns CAKI-1 renal. Particulars: 10 µM unless noted.
Experiment [16] has as its system A498 renal. Particulars: 10 µM unless noted.
Experiment [17] deals with CCRF-CEM leukemia. The following applies: 10 µM.
Experiment [18] has as its system MOLT-4 leukemia. Particulars: 10 µM unless noted.
For experiment [19], the system named is UO-31 renal. The following applies: 10 µM unless noted.

Compounds without any hit were thinned out: in the full panel of roughly 83,000, 20% have a hit.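 Values shown are percent growth following 48 h exposure of cells in 96-well plates to a single concentration of compound; below 10 was considered active.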 Values without a mark were called inactive. Active and inactive are the calls of the source.

Turning to `Nc1nc2c(c3cnccc13)C(c1cccc(Cl)c1)Cc1cnccc1-2` (stereo unspecified), the growth in experiment [1] is 7.84% (active); in experiment [2], 4.99% (active); in [3] it was 21%; in experiment [4], 29.2%; in [5], 12.8%; in experiment [6], -16.3% (active). For the same molecule, the growth in experiment [7] was 26.7%; in experiment [8], 8.05% (active); in experiment [9] it was 56%; in [10], 26.8%; in experiment [11] it was 24.2%; in experiment [12], 33.8%. For the same molecule, the growth in experiment [13] is 23.9%; in [14], 15%; in experiment [15], 25.2%; in experiment [16], -5.65% (active); in experiment [17], 13.3%; in experiment [18] it was 16.5%.

Turning to `CNCCCNCCCCNCCCN1C(=O)c2ccc3c4c(ccc(c24)C1=O)C(=O)N(CCCNCc1ccccc1OC)C3=O`, the growth in experiment [1] was 46.8%; in experiment [2], 4.56% (active); in experiment [3], -0.885% (active); in experiment [4] it was 36%; in experiment [5] it was 58.7%; in experiment [7] it was -1.88% (active). Besides, the growth in experiment [8] was 8.88% (active); in experiment [9], -9.35% (active); in experiment [10] it was 14%; in experiment [12], 24.6%; in [19], 16.8%; in experiment [13], 41.9%. For the same molecule, the growth in [14] is 26%; in experiment [15] it was 28.6%; in experiment [16], 45.1%; in [17], 45.8%; in experiment [18], 24.9%.

For the molecule `COC(=O)c1cc(=O)nc(N/N=C/c2ccccc2O)s1`, the growth in [1] was 70.4%; in [2], 92.9%; in experiment [3], 110%; in experiment [4], 95.3%; in [5] it was 86.3%; in experiment [6], 91.6%. In addition, the growth was 94.8% in experiment [7]; 82.3% in experiment [8]; 101% in experiment [9]; 97.9% in [10]; 90.9% in [12]; 61.4% in experiment [19]. The growth in experiment [13] is 112%; in experiment [14], 92.3%; in experiment [15], 79%; in [16], 112%; in [18] it was 72.1%.

With `CCCCCCCCCCC1OC(C)CC(C)O1` (stereo unspecified), the growth in experiment [1] was 102%; in [2] it was 106%; in experiment [3], 95.4%; in [4], 109%; in experiment [5] it was 101%; in experiment [6], 107%. Besides, the growth in experiment [7] is 107%; in experiment [9], 102%; in experiment [10], 105%; in experiment [12], 103%; in [19], 90.9%; in experiment [13] it was 100%. Besides, the growth in experiment [14] is 97.8%; in [15], 95.7%; in [16], 102%; in [18] it was 86.7%.

In the case of `CC(=O)Nc1ccc(S(=O)(=O)Cl)cc1`, the growth is 110% in [1]; 106% in experiment [2]; 94% in experiment [3]; 110% in [4]; 99.8% in [5]; 98.3% in [6]. In addition, the growth in [7] was 97.9%; in experiment [8] it was 94.8%; in experiment [9], 117%; in [10], 111%; in [12] it was 94.5%; in [19] it was 97.2%. The growth is 100% in experiment [13]; 113% in experiment [14]; 101% in [16]; 90.9% in experiment [17]; 104% in experiment [18].

As to `COC(=O)c1c[n+]([O-])ccc1OC`, the growth in experiment [1] was 103%; in experiment [2], 107%; in experiment [3] it was 96.6%; in experiment [4] it was 101%; in [5] it was 99.5%; in experiment [6], 99.7%. In addition, the growth in experiment [7] was 101%; in experiment [8], 104%; in experiment [10], 117%; in experiment [12], 98.2%; in experiment [19] it was 85.2%; in experiment [13], 102%. Also, the growth was 108% in experiment [14], 97.2% in experiment [15], 111% in experiment [16] and -47.4% (active) in experiment [18].

On to `CCCCCSc1ccc2nc(NC(=O)OCC)sc2c1`, for which the growth in [1] is 25.2%; in [2], 13.2%; in experiment [3] it was 0.686% (active); in [4], 37.4%; in experiment [5], 21.3%; in [6], 5.59% (active). Moreover, the growth in experiment [7] was 29.2%; in [8], 38.4%; in experiment [9], 61.9%; in experiment [10], 45.5%; in [11], 30.3%; in experiment [12], 52.5%. Further, the growth in experiment [13] is 49.7%; in [14], 39.7%; in [15] it was 27.6%; in experiment [16], -0.27% (active); in experiment [17], 12.4%; in experiment [18] it was 26.5%.

On to `CCC(C)C1NC(=O)C(CC(C)C)NC(=O)C(C)NC(=O)C(C(C)C)NC(=O)C(CCCCN)NC(=O)C(CC(C)C)NC(=O)C(C(C)C)NC(=O)[C@H](C)NC(=O)C(C(C)CC)NC(=O)C(CCCN=C(N)N)NC(=O)C(CCCCN)NC(=O)C(CCCN=C(N)N)NC(=O)C(CCCCN)NC(=O)C([C@H](C)CC)NC(=O)C(CCCCN)NC1=O` (stereo partly specified), for which the growth in [1] is 26.7%; in experiment [2] it was 3.41% (active); in [3], 28.8%; in [4] it was 17.4%; in [5], -4.78% (active); in experiment [6], 1.67% (active). Moreover, the growth in experiment [7] was 21.3%; in experiment [8], 35.4%; in experiment [9], 41.3%; in [10] it was 37.3%; in experiment [11], 15.3%; in experiment [19], 21.8%. Besides, the growth in experiment [13] was 20.2%; in experiment [14] it was 3.41% (active); in experiment [15], 8.2% (active); in experiment [16], 20.8%; in [17], 8.98% (active); in experiment [18], -6.28% (active).

`COC(=O)CC(=O)C(=O)OC`: the growth is 103% in experiment [1]; 106% in experiment [2]; 92.2% in experiment [3]; 107% in [4]; 99.8% in experiment [5]; 101% in experiment [6]. For the same molecule, the growth was 108% in experiment [7]; 55.1% in [8]; 107% in [12]; 91.4% in experiment [19]; 100% in experiment [14]; 133% in [15]. Moreover, the growth in [16] was 113%; in experiment [18], 97.9%.

For the origin of these results see PubChem BioAssay (NCI).
